Reference: PubChem BioAssay (EPA / NIEHS)
Active and inactive are the calls of the source. The calls were made as follows: active = hit-call score of the fitted dose curve at least 0.9, where 1 is the maximum; inactive = score below 0.9.

Experiments:
[1] = biological target: Bile acid receptor (Homo sapiens) (UniProt Q96RI1); test: ATG_IR1_CIS: Attagene CIS-FACTORIAL HepG2 Assay for human Nuclear Receptor Subfamily 1 Group H Member 4 (NR1H4), IR1 submotif (AID 2282946); conditions: IR1 reporter transcription, actives raise or lower the signal
Bile acid receptor (Homo sapiens), sequence (Q96RI1 whole entry, looked up): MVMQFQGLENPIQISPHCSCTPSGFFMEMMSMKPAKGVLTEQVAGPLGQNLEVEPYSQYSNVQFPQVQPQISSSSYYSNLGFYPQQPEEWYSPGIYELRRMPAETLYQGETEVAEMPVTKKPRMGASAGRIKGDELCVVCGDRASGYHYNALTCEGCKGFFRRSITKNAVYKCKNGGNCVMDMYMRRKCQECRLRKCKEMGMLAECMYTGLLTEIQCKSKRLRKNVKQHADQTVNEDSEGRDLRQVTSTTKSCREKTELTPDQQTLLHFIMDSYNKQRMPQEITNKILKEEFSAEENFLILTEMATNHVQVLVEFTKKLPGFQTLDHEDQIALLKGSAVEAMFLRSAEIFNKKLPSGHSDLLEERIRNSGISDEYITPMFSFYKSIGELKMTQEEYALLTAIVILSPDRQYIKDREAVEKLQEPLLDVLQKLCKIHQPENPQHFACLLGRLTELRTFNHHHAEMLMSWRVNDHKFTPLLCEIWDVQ
In short: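 Readout: reporter transcript levels by RT-PCR with fluorescent capillary electrophoresis, from HepG2 cells transiently transfected with multiplexed cis-regulated reporters and dosed 24 h. Gain- or loss-of-signal fitted versus DMSO negative control.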

[2] = ATG_GRE_CIS: Attagene CIS-FACTORIAL HepG2 Assay for human Glucocorticoid Response Elements (GRE) (AID 2282947); conditions: HepG2 GRE cis-reporter, Attagene multiplex mRNA; actives raise or lower the signal
In short: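 HepG2, transient cis-reporter transfection, 24 h. Reporter mRNA: RT-PCR then CE, fluorescence. Fit both directions vs DMSO.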

[3] = ATG_M_32_CIS: Attagene CIS-FACTORIAL HepG2 Assay for M32 Transcription Factor (Internal Marker) (AID 2282949); conditions: HepG2 Attagene cis-factorial M32 reporter, mRNA; actives raise or lower the signal;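 also: background control marker of the multiplexed CIS panel rather than a real target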
In short: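 Using DMSO as baseline, bidirectional curve fits were applied to reporter mRNA signals. These came from transiently transfected HepG2 cells exposed for 24 h, with RNA analysed by RT-PCR, FAM primer extension, HpaI digestion and CE.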

[4] = ATG_M_06_CIS: Attagene CIS-FACTORIAL HepG2 Assay for M06 Transcription Factor (Internal Marker) (AID 2282950); conditions: HepG2 Attagene CIS-FACTORIAL M06 internal marker reporter; actives raise or lower the signal
In short: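 Serves as a background control readout. Transfected HepG2 exposed to compounds for 24 h, then reporter transcripts quantified by fluorescent RT-PCR and capillary electrophoresis. Both directions fitted against DMSO baseline.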

[5] = biological target: Hepatocyte nuclear factor 6 (Homo sapiens) (UniProt Q9UBC0); test: ATG_HNF6_CIS: Attagene CIS-FACTORIAL HepG2 Assay for human Hepatocyte Nuclear Factor 6 (HNF6) (AID 2282952); conditions: HepG2 Attagene cis-factorial HNF6 reporter transcription; actives raise or lower the signal
Hepatocyte nuclear factor 6 (Homo sapiens), sequence (Q9UBC0 whole entry, looked up): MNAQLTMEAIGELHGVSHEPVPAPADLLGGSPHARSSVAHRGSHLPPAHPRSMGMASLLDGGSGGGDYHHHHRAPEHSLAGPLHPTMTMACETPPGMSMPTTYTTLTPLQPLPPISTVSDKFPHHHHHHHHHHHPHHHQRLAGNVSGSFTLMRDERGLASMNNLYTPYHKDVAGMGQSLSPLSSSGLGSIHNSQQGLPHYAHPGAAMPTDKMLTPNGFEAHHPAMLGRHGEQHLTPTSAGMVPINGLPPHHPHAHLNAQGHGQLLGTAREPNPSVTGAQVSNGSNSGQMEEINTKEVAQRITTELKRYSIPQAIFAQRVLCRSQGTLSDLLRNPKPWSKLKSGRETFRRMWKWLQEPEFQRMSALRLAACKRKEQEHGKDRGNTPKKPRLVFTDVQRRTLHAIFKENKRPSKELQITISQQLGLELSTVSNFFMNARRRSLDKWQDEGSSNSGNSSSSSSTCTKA
In short: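 Endogenous transcription factor activity in human HepG2 liver cells was captured through cis-regulated reporter constructs. After 24 h treatment, reporter mRNA was measured by RT-PCR with capillary electrophoresis, and activity was fitted in both directions relative to DMSO.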

[6] = biological target: Heat shock factor protein 1 (Homo sapiens) (UniProt Q00613); test: ATG_HSE_CIS: Attagene CIS-FACTORIAL HepG2 Assay for human Heat Shock Transcription Factor 1 (HSE) (AID 2282953); conditions: HepG2 HSE cis-reporter, Attagene RNA transcription; actives raise or lower the signal
Heat shock factor protein 1 (Homo sapiens), sequence (Q00613 whole entry, looked up): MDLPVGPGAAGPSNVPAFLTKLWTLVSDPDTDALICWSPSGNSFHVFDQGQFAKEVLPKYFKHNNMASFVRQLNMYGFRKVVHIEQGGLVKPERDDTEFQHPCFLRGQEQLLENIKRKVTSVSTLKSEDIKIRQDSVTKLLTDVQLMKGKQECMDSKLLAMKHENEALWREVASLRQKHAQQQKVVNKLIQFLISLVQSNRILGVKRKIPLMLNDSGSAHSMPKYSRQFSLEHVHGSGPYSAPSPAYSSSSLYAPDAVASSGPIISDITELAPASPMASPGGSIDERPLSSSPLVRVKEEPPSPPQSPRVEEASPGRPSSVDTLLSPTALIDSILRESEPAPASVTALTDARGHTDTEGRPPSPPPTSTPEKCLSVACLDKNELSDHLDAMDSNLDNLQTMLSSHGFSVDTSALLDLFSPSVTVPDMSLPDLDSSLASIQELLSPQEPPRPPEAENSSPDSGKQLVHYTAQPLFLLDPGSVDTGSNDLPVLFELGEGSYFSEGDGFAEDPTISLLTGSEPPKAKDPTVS
In short: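 Endogenous transcription factor activity in transiently transfected HepG2, read as reporter mRNA by RT-PCR with fluorescent capillary electrophoresis after 24 h. Gain or loss of signal fitted versus DMSO baseline.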

[7] = ATG_MRE_CIS: Attagene CIS-FACTORIAL HepG2 Assay for human Metal Responsive Element (MRE) (AID 2282954); conditions: HepG2 MRE cis-reporter transcription, Attagene multiplex; actives raise or lower the signal
In short: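 Readout: capillary electrophoresis of 6-FAM-labelled, HpaI-digested RT-PCR reporter products. System: HepG2 cells carrying transient multiplexed cis reporters, dosed 24 h. Analysis: bidirectional fit, DMSO baseline.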

[8] = biological target: Paired box protein Pax-6 (Homo sapiens) (UniProt P26367); test: ATG_Pax6_CIS: Attagene CIS-FACTORIAL HepG2 Assay for human Paired Box 6 (PAX6) (AID 2282956); conditions: HepG2 CIS-FACTORIAL PAX6 reporter transcription, RNA readout; actives raise or lower the signal
Paired box protein Pax-6 (Homo sapiens), sequence (P26367 whole entry, looked up): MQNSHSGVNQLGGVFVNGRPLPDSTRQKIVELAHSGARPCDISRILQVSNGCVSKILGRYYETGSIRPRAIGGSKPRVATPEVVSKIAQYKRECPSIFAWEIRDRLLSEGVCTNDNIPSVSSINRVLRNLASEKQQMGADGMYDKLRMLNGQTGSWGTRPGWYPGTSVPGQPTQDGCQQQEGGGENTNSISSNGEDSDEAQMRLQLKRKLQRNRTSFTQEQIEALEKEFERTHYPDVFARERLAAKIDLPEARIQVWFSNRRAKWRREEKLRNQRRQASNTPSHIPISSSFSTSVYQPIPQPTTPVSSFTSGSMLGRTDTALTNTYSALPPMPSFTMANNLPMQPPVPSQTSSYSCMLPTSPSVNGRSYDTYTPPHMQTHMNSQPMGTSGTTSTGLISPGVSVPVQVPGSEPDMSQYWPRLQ
In short: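 Readout: reporter transcript fluorescence after RT-PCR and capillary electrophoresis. Cells: HepG2, transiently transfected with cis-regulated MRTUs. Exposure 24 h. Gain or loss of signal fitted bidirectionally relative to DMSO.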

[9] = ATG_PXRE_CIS: Attagene CIS-FACTORIAL HepG2 Assay for human Pregnane X Receptor Element (PXRE) (AID 2282957); conditions: HepG2 Attagene CIS-FACTORIAL PXRE reporter, mRNA; actives raise or lower the signal
In short: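 Endogenous transcription factor activity in HepG2 was gauged through induction of reporter mRNA driven by a cis-regulating promoter element, sampled 24 h post-treatment. Activity was fitted in both directions against DMSO negative control.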

[10] = ATG_RORE_CIS: Attagene CIS-FACTORIAL HepG2 Assay for human RAR-related Orphan Receptor Element (RORE) (AID 2282959); conditions: HepG2 Attagene cis-factorial RORE reporter, mRNA; actives raise or lower the signal
In short: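 HepG2 cells transiently transfected with multiple cis-element reporter transcription units, exposed to chemical for 24 h. Reporter mRNA quantified by RT-PCR, 6-FAM primer-extension labeling, HpaI digestion and capillary electrophoresis; bidirectional fit versus DMSO baseline.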

[11] = ATG_Sox_CIS: Attagene CIS-FACTORIAL HepG2 Assay for human SRY-box transcription factor (SOX) (AID 2282960); conditions: HepG2 Attagene cis-factorial SOX reporter, mRNA; actives raise or lower the signal
In short: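 HepG2 cells transiently transfected with cis-element-driven multiple reporter transcription units, dosed 24 h; reporter mRNA measured by RT-PCR, FAM labelling, HpaI digestion and capillary electrophoresis. Bidirectional fit versus DMSO baseline.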

[12] = biological target: Transcription factor Sp1 (Homo sapiens) (UniProt P08047); test: ATG_Sp1_CIS: Attagene CIS-FACTORIAL HepG2 Assay for human Specificity Protein 1 (Sp1) (AID 2282961); conditions: HepG2 Sp1 cis-reporter transcription, actives raise or lower the signal
Transcription factor Sp1 (Homo sapiens), sequence (P08047 whole entry, looked up): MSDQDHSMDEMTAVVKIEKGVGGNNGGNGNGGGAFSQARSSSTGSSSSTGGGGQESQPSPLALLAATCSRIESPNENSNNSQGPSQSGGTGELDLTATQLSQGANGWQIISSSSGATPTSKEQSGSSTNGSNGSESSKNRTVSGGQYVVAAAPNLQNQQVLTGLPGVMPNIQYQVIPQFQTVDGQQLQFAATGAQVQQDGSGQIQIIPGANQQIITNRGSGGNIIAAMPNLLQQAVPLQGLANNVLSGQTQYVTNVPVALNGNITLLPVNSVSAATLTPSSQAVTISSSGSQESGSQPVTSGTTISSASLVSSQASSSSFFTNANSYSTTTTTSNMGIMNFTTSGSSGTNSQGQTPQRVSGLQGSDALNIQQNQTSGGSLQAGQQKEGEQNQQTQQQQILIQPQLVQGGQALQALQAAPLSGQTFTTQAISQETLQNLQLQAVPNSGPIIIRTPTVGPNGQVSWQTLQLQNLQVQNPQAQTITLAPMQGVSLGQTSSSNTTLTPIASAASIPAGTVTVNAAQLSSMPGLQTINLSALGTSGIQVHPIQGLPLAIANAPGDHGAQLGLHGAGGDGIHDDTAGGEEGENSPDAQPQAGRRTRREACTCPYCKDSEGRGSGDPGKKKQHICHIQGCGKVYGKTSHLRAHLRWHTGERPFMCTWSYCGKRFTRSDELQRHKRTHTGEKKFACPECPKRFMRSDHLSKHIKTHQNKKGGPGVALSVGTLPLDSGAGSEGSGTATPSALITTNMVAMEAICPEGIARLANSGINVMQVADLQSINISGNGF
In short: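 HepG2 cells transiently transfected with multiple reporter transcription units driven by cis-regulatory elements; Sp1-responsive reporter mRNA measured 24 h after dosing by RT-PCR and capillary electrophoresis fluorescence, fitted bidirectionally against DMSO baseline.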

[13] = biological target: Signal transducer and activator of transcription 3 (Homo sapiens) (UniProt P40763); test: ATG_STAT3_CIS: Attagene CIS-FACTORIAL HepG2 Assay for human Signal Transducer and Activator of Transcription 3 (STAT3) (AID 2282963); conditions: HepG2, Attagene cis-factorial STAT3 reporter transcription; actives raise or lower the signal
Signal transducer and activator of transcription 3 (Homo sapiens), sequence (P40763 whole entry, looked up): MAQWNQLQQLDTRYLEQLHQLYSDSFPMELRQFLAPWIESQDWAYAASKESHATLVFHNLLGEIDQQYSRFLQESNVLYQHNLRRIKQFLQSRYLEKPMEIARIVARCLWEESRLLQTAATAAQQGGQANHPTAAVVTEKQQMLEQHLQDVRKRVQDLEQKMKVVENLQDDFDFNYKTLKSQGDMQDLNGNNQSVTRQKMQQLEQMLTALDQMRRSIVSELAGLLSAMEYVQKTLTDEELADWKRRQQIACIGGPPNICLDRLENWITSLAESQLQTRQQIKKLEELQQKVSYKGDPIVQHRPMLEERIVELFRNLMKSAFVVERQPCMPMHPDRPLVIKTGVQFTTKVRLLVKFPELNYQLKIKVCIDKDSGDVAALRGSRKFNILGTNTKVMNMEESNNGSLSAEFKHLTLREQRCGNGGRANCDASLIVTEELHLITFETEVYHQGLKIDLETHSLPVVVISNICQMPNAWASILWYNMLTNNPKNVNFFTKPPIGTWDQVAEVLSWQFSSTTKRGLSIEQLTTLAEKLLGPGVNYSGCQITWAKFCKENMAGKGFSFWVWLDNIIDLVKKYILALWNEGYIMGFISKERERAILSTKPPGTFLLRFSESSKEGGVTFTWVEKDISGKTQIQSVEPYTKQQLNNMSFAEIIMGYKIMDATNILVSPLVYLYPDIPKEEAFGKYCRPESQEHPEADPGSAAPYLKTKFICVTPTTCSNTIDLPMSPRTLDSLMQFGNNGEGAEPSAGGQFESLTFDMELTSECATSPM
In short: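 Uses human liver HepG2 transiently carrying cis-regulated reporter transcription units. Following 24 h dosing, reporter mRNA induction was detected by RT-PCR and capillary electrophoresis, analysed bidirectionally versus DMSO.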

[14] = ATG_TA_CIS: Attagene CIS-FACTORIAL HepG2 Assay for human TA Basal Promoter (AID 2282964); conditions: HepG2 Attagene CIS-factorial TA basal promoter reporter; actives raise or lower the signal
In short: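 Background-control readout: TA basal promoter reporter mRNA, fitted in both directions relative to DMSO. Measured by RT-PCR and capillary electrophoresis 24 hours after treating HepG2 human liver cells transiently carrying multiplexed cis-regulated reporter constructs.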

[15] = ATG_TCF_b_cat_CIS: Attagene CIS-FACTORIAL HepG2 Assay for human T-Cell-Factor with beta-catenin (TCF/b-cat) (AID 2282965); conditions: HepG2 TCF/beta-catenin cis-reporter transcription, actives raise or lower the signal
In short: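 Using capillary electrophoresis as the read-out, labelled reporter cDNA fragments from transiently transfected HepG2 were sized and quantified. Exposure lasted 24 hours; activity in either direction was referenced to DMSO.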

[16] = ATG_ISRE_CIS: Attagene CIS-FACTORIAL HepG2 Assay for human Interferon Regulatory Factor 1 (IRF1) binding to an Interferon-Stimulated Response Element (ISRE) (AID 2282948); conditions: HepG2 ISRE cis-reporter (Attagene), mRNA transcription readout; actives raise or lower the signal
In short: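 Read-out: fluorescent RT-PCR products resolved by capillary electrophoresis, reporting endogenous transcription factor activity via ISRE-driven reporter mRNA in transfected HepG2 cells dosed for 24 h; gain or loss fitted relative to DMSO.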

[17] = ATG_PBREM_CIS: Attagene CIS-FACTORIAL HepG2 Assay for human Phenobarbital-responsive Enhancer Module (PBREM) (AID 2282955); conditions: HepG2 PBREM cis-reporter, Attagene multiplexed transcription; actives raise or lower the signal
In short: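 HepG2 cells transiently transfected with multiple cis-regulated reporter transcription units; endogenous factor activity at the PBREM element measured as reporter mRNA 24 h after dosing, via RT-PCR and capillary electrophoresis of fluorescent fragments; bidirectional fitting versus DMSO.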

[18] = ATG_PPRE_CIS: Attagene CIS-FACTORIAL HepG2 Assay for human Peroxisome Proliferator-activated Response Element (PPRE) (AID 2282958); conditions: HepG2 PPRE cis-element reporter, Attagene transcription factor profiling; actives raise or lower the signal
In short: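 HepG2 cells transiently transfected with multiplexed cis-element reporter units measure endogenous transcription factor activity. After 24 h compound exposure, reporter mRNA is quantified by RT-PCR, 6-FAM labeling, HpaI digestion and capillary electrophoresis; bidirectional fits are made against DMSO baseline.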

[19] = ATG_SREBP_CIS: Attagene CIS-FACTORIAL HepG2 Assay for human Sterol Regulatory Element Binding (SREBP) (AID 2282962); conditions: HepG2 Attagene cis-factorial SREBP reporter, mRNA; actives raise or lower the signal
In short: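 Readout: fluorescent reporter-transcript peaks resolved by capillary electrophoresis after RT-PCR. Cells were human HepG2 carrying transfected cis-promoter reporter constructs, dosed for 24 h. Gain or loss of signal was fitted against DMSO controls.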

[20] = biological target: Hypoxia-inducible factor 1-alpha (Homo sapiens) (UniProt Q16665); test: ATG_HIF1a_CIS: Attagene CIS-FACTORIAL HepG2 Assay for human Hypoxia Inducible Factor 1 (HIF1A) (AID 2282951); conditions: HepG2 Attagene cis-factorial HIF1a reporter transcription; actives raise or lower the signal
Hypoxia-inducible factor 1-alpha (Homo sapiens), sequence (Q16665 whole entry, looked up): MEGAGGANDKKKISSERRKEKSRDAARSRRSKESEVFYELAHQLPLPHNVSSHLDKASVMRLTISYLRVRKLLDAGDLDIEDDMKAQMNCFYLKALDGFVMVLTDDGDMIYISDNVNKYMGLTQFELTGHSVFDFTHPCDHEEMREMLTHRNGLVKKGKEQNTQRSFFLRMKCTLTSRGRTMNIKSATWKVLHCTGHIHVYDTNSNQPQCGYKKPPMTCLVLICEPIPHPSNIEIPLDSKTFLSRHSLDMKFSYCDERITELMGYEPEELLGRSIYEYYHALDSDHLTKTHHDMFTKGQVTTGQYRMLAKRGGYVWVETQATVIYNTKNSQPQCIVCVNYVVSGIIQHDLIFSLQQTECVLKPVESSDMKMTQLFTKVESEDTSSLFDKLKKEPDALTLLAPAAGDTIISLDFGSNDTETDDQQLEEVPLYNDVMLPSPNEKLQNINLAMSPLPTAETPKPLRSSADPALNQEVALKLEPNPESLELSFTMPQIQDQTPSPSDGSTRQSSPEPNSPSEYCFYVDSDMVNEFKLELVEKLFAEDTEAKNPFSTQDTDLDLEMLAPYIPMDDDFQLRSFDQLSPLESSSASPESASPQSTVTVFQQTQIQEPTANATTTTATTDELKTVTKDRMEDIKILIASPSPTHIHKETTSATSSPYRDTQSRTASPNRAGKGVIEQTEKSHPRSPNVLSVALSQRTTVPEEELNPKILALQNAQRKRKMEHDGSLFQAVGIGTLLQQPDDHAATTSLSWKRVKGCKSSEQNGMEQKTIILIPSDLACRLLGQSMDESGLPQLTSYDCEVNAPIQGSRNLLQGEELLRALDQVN
In short: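 HepG2 cells transiently transfected with multiplexed cis-promoter reporter units; reporter mRNA read 24 h after dosing by RT-PCR, 6-FAM primer-extension labelling, HpaI digestion and capillary electrophoresis. Bidirectional fit versus DMSO baseline.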

Measured: AC50

Cc1ncc[nH]1
not listed: [16] | [17] | [18] | [19] | [20]
inactive: all other assays above

CN(C)CCOC(C)(c1ccccc1)c1ccccn1 (stereo unspecified)
active: [9] 100 µM
not listed: [2] | [20]
inactive: all other assays above

C=Cc1ccc(C(C)(C)C)cc1
not listed: [2] | [9] | [20]
inactive: all other assays above

O=C1OC(=O)c2c(Cl)c(Cl)c(Cl)c(Cl)c21
not listed: [2] | [7] | [18] | [20]
inactive: all other assays above

CC(=O)c1ccccn1
not listed: [2] | [20]
inactive: all other assays above

CCCCCC(=O)CC
not listed: [2] | [7] | [9]
inactive: all other assays above

COc1ccc(COC(C)=O)cc1
not listed: [2] | [5] | [9] | [13] | [18]
inactive: all other assays above

CCCCOC(=O)CCCCCCCC(=O)OCCCC
active: [15] 128 µM
not listed: [2] | [13] | [17]
inactive: all other assays above

OCc1ccc(Cl)cc1Cl
not listed: [2] | [6] | [17] | [19]
inactive: all other assays above

CCCCCCOC(=O)C(C)C
not listed: [2] | [17]
inactive: all other assays above

N#Cc1cscn1
active: [9] 71.7 µM
not listed: [2] | [13] | [17] | [18] | [19]
inactive: all other assays above

CCOC(=O)CCc1ccccc1
not listed: [2] | [9] | [17]
inactive: all other assays above

Cc1cc(S(=O)(=O)O)ccc1N=Nc1c(O)ccc2ccccc12
active: [10] 4.16 µM
not listed: [2] | [7] | [9] | [15] | [17] | [18]
inactive: all other assays above

CC1CCC(C(C)C)C(O)C1 (stereo unspecified)
not listed: [2] | [6] | [10]
inactive: all other assays above

CCOc1ccccc1O
not listed: [2] | [6]
inactive: all other assays above

CCCCCC(C=O)=Cc1ccccc1
active: [6] 173 µM | [9] 24.5 µM | [18] 26.5 µM
not listed: [5] | [16]
inactive: all other assays above
